# In PubChem BioAssay (Tox21):
# Records with an inconclusive call do not appear. Entries that show only a call come without a potency. Unmarked numbers belong to inactive results. Active and inactive are the calls of the source. The call rests on the fitted dose curve; in most records, active means well fitted cell-killing curve with a large enough effect in the repeat runs; inconclusive means weak or mixed curves, or effect the other way; inactive means flat fitted curve, though single readings scatter.
# How the values were obtained:
# [1] = cAMP Responsive Elements (CRE) small molecule antagonists, cell-based qHTS assay: qHTS cell viability counter screen (AID 2060913); further: nearly all actives have a fitted effect of over 40% in size
# How it was run: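 Steps: cells plated and held 18 hrs at 37 C/5% CO2; compounds and NKH477 (0.25 uM final) added; 3 hrs incubation; reporter substrate read; CellTiter-Glo added to measure cytotoxicity by luminescence.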
# [2] = cAMP Responsive Elements (CRE) small molecule agonists, cell-based qHTS assay: qHTS cell viability counter screen (AID 2060914);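 further: viability read after 3 h of compound exposure; nearly all actives have a fitted effect of over 50% in size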
# How it was run: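 Cells are seeded and incubated 18 h, treated with compounds in DMSO for 3 h, read for the bla reporter, then given CellTiter-Glo; luminescence is measured after 30 min at room temperature.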
# Potency means the concentration at half of the fitted maximal effect.
compound,measurement,setting,value
CN(C)CCOC(c1ccccc1)c1ccc(Br)cc1 (stereo not given),Potency,[1],inactive
same,Potency,[2],inactive
Cc1c(N(C)C)c(=O)n(-c2ccccc2)n1C,Potency,[1],inactive
same,Potency,[2],inactive
CC(CCC(=O)O)(c1ccc(O)cc1)c1ccc(O)cc1,Potency,[1],inactive
same,Potency,[2],inactive
CCC1(C)C(=O)N(Cl)C(=O)N1Cl (stereo not given),Potency,[1],inactive
same,Potency,[2],inactive
CCc1cnc(C(=O)O)c(C(=O)O)c1,Potency,[1],inactive
same,Potency,[2],inactive
O=C(OCc1ccccc1)c1ccccc1,Potency,[1],inactive
same,Potency,[2],inactive
COc1ccc2cc([C@H](C)C(=O)O)ccc2c1,Potency,[1],inactive
same,Potency,[2],inactive
CC(CNC1CCCCC1)OC(=O)c1ccccc1 (stereo not given),Potency,[1],inactive
same,Potency,[2],inactive
CN(C)CCC=C1c2ccccc2CCc2ccccc21,Potency,[1],inactive
same,Potency,[2],inactive
Cl/C(=C\n1cncn1)c1ccc(Cl)cc1Cl,Potency,[1],inactive
same,Potency,[2],inactive
CCCCCCCCCCCCCCCCOS(=O)(=O)O,Potency,[1],inactive
same,Potency,[2],inactive
C[n+]1cc2c3c(ccc2c2ccc4cc5c(cc4c21)OCO5)OCO3,Potency,[1],3.66 µM (active)
same,Potency,[2],3.26 µM (active)
Cc1nc2c([nH]1)c(=O)n(C)c(=O)n2Cc1ccco1,Potency,[1],inactive
same,Potency,[2],inactive
N[C@@H](CCC(=O)N[C@@H](CS)C(=O)NCC(=O)O)C(=O)O,"viability change, negative = cytotoxic",[1],4.12% [at 18.9 µM]
same,"activity change, negative = cytotoxicity",[2],-1.41% [at 18.9 µM]
CC(=O)O[C@@H]1CC2CCC1(C)C2(C)C (stereo not given in full),Potency,[1],inactive
same,Potency,[2],inactive
CC(C)=CCO,Potency,[1],inactive
same,Potency,[2],inactive
Clc1ccc2cc3ccccc3cc2c1,Potency,[1],inactive
same,Potency,[2],inactive
CCOC(=O)c1ccc(I)cc1,Potency,[1],inactive
same,Potency,[2],inactive
CC1(C)[C@@H]2CC[C@@]1(C)[C@H](O)C2,Potency,[1],inactive
same,Potency,[2],inactive
Cc1cscn1,Potency,[1],inactive
same,Potency,[2],inactive
C[C@H]1NCc2cc(-c3ccc4c(=O)c(C(=O)O)cn(C5CC5)c4c3OC(F)F)ccc21,"viability change, negative = cytotoxic",[1],4.45% [at 18.9 µM]
same,"activity change, negative = cytotoxicity",[2],-2.79% [at 18.9 µM]
C#CC(C)N(C)C(=O)Nc1ccc(Cl)cc1 (stereo not given),Potency,[1],inactive
same,Potency,[2],inactive
CCC(C)N (stereo not given),Potency,[1],inactive
same,Potency,[2],inactive
CC(=O)SCC(CC(=O)c1ccc(C)cc1)C(=O)O (stereo not given),Potency,[1],inactive
same,Potency,[2],inactive
OCCCC1CCCCC1,Potency,[1],inactive
same,Potency,[2],inactive
OCCCCCCCCCCCCBr,Potency,[1],inactive
same,Potency,[2],inactive
O=C(c1ccc(F)cc1)C1CCN(CCn2c(=S)[nH]c3ccccc3c2=O)CC1,Potency,[1],inactive
same,Potency,[2],inactive
CC(=O)c1ccccc1N,Potency,[1],inactive
same,Potency,[2],inactive
CNS(=O)(=O)c1cc(C(=O)N2CCC(CCN3C4CCC3CC(n3c(C)nc5ccccc53)C4)(c3cccc(F)c3)CC2)c(Cl)cc1F (stereo not given),Potency,[1],inactive
same,Potency,[2],inactive
CCOc1ccc2nc(S(N)(=O)=O)sc2c1,Potency,[1],inactive
same,Potency,[2],inactive
SC1CCCC1,Potency,[1],inactive
same,Potency,[2],inactive
CC(CN(C)C)C(C)(O)Cc1ccc(Cl)cc1 (stereo not given),Potency,[1],inactive
same,Potency,[2],inactive
CCc1ccccc1O,Potency,[1],inactive
same,Potency,[2],inactive
OC1C(O)C(O)C(O)C(O)C1O (stereo not given),Potency,[1],inactive
same,Potency,[2],inactive
CN(C)[C@@H]1C(=O)C(C(N)=O)=C(O)[C@@]2(O)C(=O)C3=C(O)c4c(O)ccc(Cl)c4[C@@H](O)[C@H]3C[C@@H]12,Potency,[1],inactive
same,Potency,[2],inactive
CC/C=C\C/C=C\C/C=C\CCCCCCCC(=O)OC,Potency,[1],inactive
same,Potency,[2],inactive
CCCCC(CC)COCCO (stereo not given),Potency,[1],inactive
same,Potency,[2],inactive
NC1=NCC2c3ccccc3Cc3ccccc3N12 (stereo not given),Potency,[1],inactive
same,Potency,[2],inactive
N#Cc1ccccc1O,Potency,[1],inactive
same,Potency,[2],inactive
CC(N)C12CC3CC(CC(C3)C1)C2 (stereo not given),Potency,[1],inactive
same,Potency,[2],inactive
Cc1cccc2cccnc12,Potency,[1],inactive
same,Potency,[2],inactive
Cc1c(N)cccc1C(F)(F)F,Potency,[1],inactive
same,Potency,[2],inactive
CCOC(=O)CN,Potency,[2],inactive
COC1=C(OC)C(=O)C(CCCCCCCCCCO)=C(C)C1=O,Potency,[2],inactive
O=C(c1ccccc1)c1ccccc1O,Potency,[2],inactive
Cc1noc(NS(=O)(=O)c2ccc(N)cc2)c1C,Potency,[2],inactive
O=C=NCC1CCCC(CN=C=O)C1 (stereo not given),Potency,[2],inactive
CCN(CC)CCNC(=O)COc1ccc(OC)cc1,Potency,[2],inactive
NC(=O)C1(N2CCCCC2)CCN(CCCN2c3ccccc3CCc3ccc(Cl)cc32)CC1,Potency,[2],inactive
CCCCOC(=O)CC#N,Potency,[2],inactive
O=C(Nc1ccccc1)Nc1ccccc1,Potency,[2],inactive
O=C(O)CCC(=O)OC[C@@H](NC(=O)C(Cl)Cl)[C@H](O)c1ccc([N+](=O)[O-])cc1,Potency,[2],inactive
C=C(C)C(=O)OCCO,Potency,[2],inactive
COC(=O)C1=C(C)NC(C)=C(C(=O)OCCCN2CCC(c3ccccc3)(c3ccccc3)CC2)C1c1cccc([N+](=O)[O-])c1 (stereo not given),Potency,[2],inactive
CC(=O)CC(=O)N(C)C,Potency,[2],inactive
COC(=O)[C@]1(C)CCC[C@@]2(C)[C@H]1CC=C1C=C(C(C)C)CC[C@@H]12,Potency,[2],inactive
C=CCOc1cc(Cl)ccc1C(=O)NCCN(CC)CC,Potency,[2],inactive
CCC(C)=O,Potency,[2],inactive
O=C(O)c1cc(=O)[nH]c(=O)[nH]1,Potency,[2],inactive
C1=Cc2ccccc2C1,Potency,[2],inactive
CC1CC(O)CC(C)(C)C1 (stereo not given),Potency,[2],inactive
CCC(=O)/C=C/c1ccc(OC)cc1,Potency,[2],inactive
CN1CCN(Cc2cc(-c3ccc4[nH]c(=O)oc4c3)co2)[C@@H](c2ccc(F)cc2)C1,Potency,[2],inactive
